{"source": "ChEMBL document CHEMBL3433997", "about": "“St. Jude Leishmania screening dataset” (2016)", "format_in_all_cases": "functional", "key": {"[1]": {"target": "Solute carrier family 2, facilitated glucose transporter member 1 (Homo sapiens) (UniProt P11166)", "sequence (P11166 whole entry)": "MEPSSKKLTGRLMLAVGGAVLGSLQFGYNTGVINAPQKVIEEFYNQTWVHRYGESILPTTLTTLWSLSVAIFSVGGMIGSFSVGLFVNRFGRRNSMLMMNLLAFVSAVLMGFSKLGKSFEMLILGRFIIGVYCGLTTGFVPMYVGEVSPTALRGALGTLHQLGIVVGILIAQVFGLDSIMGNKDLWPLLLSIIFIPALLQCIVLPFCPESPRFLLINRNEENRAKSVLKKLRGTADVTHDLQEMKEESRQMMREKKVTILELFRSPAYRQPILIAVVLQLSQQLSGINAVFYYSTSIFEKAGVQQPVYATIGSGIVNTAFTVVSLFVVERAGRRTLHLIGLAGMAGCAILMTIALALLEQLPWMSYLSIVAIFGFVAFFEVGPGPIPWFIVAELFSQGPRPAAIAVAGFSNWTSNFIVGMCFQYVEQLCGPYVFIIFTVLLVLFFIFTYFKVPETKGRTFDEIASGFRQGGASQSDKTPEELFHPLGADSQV", "experiment": "ST_JUDE_LEISH: Cytotoxicity at 2uM final concentration against transgenic Leishmania Mexicana promastigotes LmGLUT1 that are glucose transport deficient and complemented with the human glucose transporter GLUT1. Activity is measured by DNA content using SYBR green in vitro"}, "[2]": {"target": "Hexose transporter 1 (Plasmodium falciparum) (UniProt O97467)", "experiment": "ST_JUDE_LEISH: Cytotoxicity at 2uM final concentration against transgenic Leishmania Mexicana promastigotes LmPfHT that are glucose transport deficient and complemented with the Plasmodium falciparum hexose transporter. Activity is measured by DNA content using SYBR green in vitro"}, "[3]": {"target": "Glucose transporter (Leishmania mexicana) (UniProt O61059)", "experiment": "ST_JUDE_LEISH: Cytotoxicity at 2uM final concentration against transgenic Leishmania Mexicana promastigotes LmGT2 that are glucose transport deficient and complemented with the L. Mexicana glucose transporter 2. Activity is measured by DNA content using SYBR green in vitro"}}, "data": [{"smiles": "Nc1ncc(-c2ccsc2)cc1-c1nc2ccccc2[nH]1", "values": [{"measurement": "inhibition", "setting": "[1]", "result": 2.86, "unit": "%"}, {"measurement": "inhibition", "setting": "[2]", "result": 6.79, "unit": "%"}, {"measurement": "inhibition", "setting": "[3]", "result": 2.5, "unit": "%"}]}, {"smiles": "CCN1CCN(Cc2ccc(-c3ccc(NS(=O)(=O)c4cccc5cccnc45)cc3)cc2)CC1", "values": [{"measurement": "inhibition", "setting": "[1]", "result": 20.6, "unit": "%"}, {"measurement": "inhibition", "setting": "[2]", "result": 14, "unit": "%"}, {"measurement": "inhibition", "setting": "[3]", "result": 9.92, "unit": "%"}]}, {"smiles": "CCCN(Cc1nnc(-c2cccs2)o1)C(=O)CSc1nnnn1-c1ccc(C)c(C)c1", "values": [{"measurement": "inhibition", "setting": "[1]", "result": 12.1, "unit": "%"}, {"measurement": "inhibition", "setting": "[2]", "result": 11.8, "unit": "%"}, {"measurement": "inhibition", "setting": "[3]", "result": 9.19, "unit": "%"}]}, {"smiles": "O=C(Nc1ccnc(N2CC3CC2CN3Cc2cccc(O)c2)c1)c1ccc(F)cc1", "note": "(stereo unspecified)", "values": [{"measurement": "inhibition", "setting": "[1]", "result": 0.07, "unit": "%"}, {"measurement": "inhibition", "setting": "[2]", "result": -1.27, "unit": "%"}, {"measurement": "inhibition", "setting": "[3]", "result": 1.75, "unit": "%"}]}, {"smiles": "N#Cc1cc([N+](=O)[O-])ccc1-n1nc(-c2cccc(Cl)c2)n(Cc2ccco2)c1=S", "values": [{"measurement": "inhibition", "setting": "[1]", "result": 1.94, "unit": "%"}, {"measurement": "inhibition", "setting": "[2]", "result": 1.56, "unit": "%"}, {"measurement": "inhibition", "setting": "[3]", "result": -3.52, "unit": "%"}]}, {"smiles": "Cc1ccc(C(=O)c2oc3ccc4c(C)cc(=O)oc4c3c2C)cc1", "values": [{"measurement": "inhibition", "setting": "[1]", "result": -0.73, "unit": "%"}, {"measurement": "inhibition", "setting": "[2]", "result": -0.13, "unit": "%"}, {"measurement": "inhibition", "setting": "[3]", "result": 0.22, "unit": "%"}]}, {"smiles": "COc1cccc(CC(=O)N2CCC(n3c(C)nc4ccc(C)cc43)CC2)c1", "values": [{"measurement": "inhibition", "setting": "[1]", "result": 1.58, "unit": "%"}, {"measurement": "inhibition", "setting": "[2]", "result": 1.46, "unit": "%"}, {"measurement": "inhibition", "setting": "[3]", "result": 1.1, "unit": "%"}]}, {"smiles": "O=C(Nc1ccncc1)c1cn(-c2ccccc2)nc1-c1cccs1", "values": [{"measurement": "inhibition", "setting": "[1]", "result": 5.19, "unit": "%"}, {"measurement": "inhibition", "setting": "[2]", "result": 2.4, "unit": "%"}, {"measurement": "inhibition", "setting": "[3]", "result": 3.52, "unit": "%"}]}, {"smiles": "NC1CCN(CCc2ccc(NS(=O)(=O)c3ccc(-c4ccccc4)cc3)cc2)CC1", "values": [{"measurement": "inhibition", "setting": "[1]", "result": 0.64, "unit": "%"}, {"measurement": "inhibition", "setting": "[2]", "result": -0.24, "unit": "%"}, {"measurement": "inhibition", "setting": "[3]", "result": 0.08, "unit": "%"}]}, {"smiles": "COc1ccc(Cn2c(=O)[nH]c3cc(C(=O)NC4CCN(Cc5ccccc5)CC4)ccc3c2=O)cc1", "values": [{"measurement": "inhibition", "setting": "[1]", "result": 2.2, "unit": "%"}, {"measurement": "inhibition", "setting": "[2]", "result": 0.63, "unit": "%"}, {"measurement": "inhibition", "setting": "[3]", "result": 2.59, "unit": "%"}]}, {"smiles": "CCOc1ccccc1C1CCN(CCCCNC(=O)c2ccc(NC(=O)c3ccc(Cl)cc3)cc2)CC1", "values": [{"measurement": "inhibition", "setting": "[1]", "result": 10.6, "unit": "%"}, {"measurement": "inhibition", "setting": "[2]", "result": 7.51, "unit": "%"}, {"measurement": "inhibition", "setting": "[3]", "result": 10.8, "unit": "%"}]}, {"smiles": "Oc1cccc(Nc2nc(NCc3ccccc3)c3ccccc3n2)c1", "values": [{"measurement": "inhibition", "setting": "[1]", "result": 22.9, "unit": "%"}, {"measurement": "inhibition", "setting": "[2]", "result": 19.9, "unit": "%"}, {"measurement": "inhibition", "setting": "[3]", "result": 11.8, "unit": "%"}]}, {"smiles": "COc1cc(C=C(C2=NC(=O)CS2)c2nc3cccnc3n2C)ccc1O", "values": [{"measurement": "inhibition", "setting": "[1]", "result": 5.2, "unit": "%"}, {"measurement": "inhibition", "setting": "[2]", "result": 5.56, "unit": "%"}, {"measurement": "inhibition", "setting": "[3]", "result": 4.82, "unit": "%"}]}, {"smiles": "Nc1ccc(-c2ccc(NC(=O)Nc3ccccc3)cc2)cn1", "values": [{"measurement": "inhibition", "setting": "[1]", "result": 2.95, "unit": "%"}, {"measurement": "inhibition", "setting": "[2]", "result": 2.5, "unit": "%"}, {"measurement": "inhibition", "setting": "[3]", "result": 3.08, "unit": "%"}]}, {"smiles": "Cc1cc2nc(-c3ccc(C(=O)NCc4cccc(F)c4)cc3)[nH]c2cc1C", "values": [{"measurement": "inhibition", "setting": "[1]", "result": -0.23, "unit": "%"}, {"measurement": "inhibition", "setting": "[2]", "result": 0.73, "unit": "%"}, {"measurement": "inhibition", "setting": "[3]", "result": -1.73, "unit": "%"}]}, {"smiles": "c1ccc2cc3c(Nc4ccc(N5CCCCCC5)cc4)ccnc3cc2c1", "values": [{"measurement": "inhibition", "setting": "[1]", "result": 0.03, "unit": "%"}, {"measurement": "inhibition", "setting": "[2]", "result": 0.23, "unit": "%"}, {"measurement": "inhibition", "setting": "[3]", "result": 0.24, "unit": "%"}]}, {"smiles": "O=C(Cc1ccc(-n2cnnn2)cc1)N(Cc1cncn1Cc1cccc(C(F)(F)F)c1)CC1CC1", "values": [{"measurement": "inhibition", "setting": "[1]", "result": -1.26, "unit": "%"}, {"measurement": "inhibition", "setting": "[2]", "result": -1.38, "unit": "%"}, {"measurement": "inhibition", "setting": "[3]", "result": 1.66, "unit": "%"}]}]}
